This is part of a sample that, as a whole, favours compounds with a hit. Of some 83,000 tested, about 20% had one in any assay.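 Single-dose data. Exposure time 48 hours. Values below 10 considered active.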 Values without a mark were called inactive. Active and inactive are the calls of the source.
Assays:
Assay in all cases: NCI-60 one-dose screen, 48 h (100 = growth as untreated, 0 = no growth, -100 = all killed)
Conditions in all cases: 10 µM unless noted
RPMI-8226 leukemia = system: RPMI-8226 leukemia
OVCAR-8 ovarian = system: OVCAR-8 ovarian
OVCAR-5 ovarian = system: OVCAR-5 ovarian
OVCAR-4 ovarian = system: OVCAR-4 ovarian
SK-OV-3 ovarian = system: SK-OV-3 ovarian
IGROV1 ovarian = system: IGROV1 ovarian
OVCAR-3 ovarian = system: OVCAR-3 ovarian
HS 578T breast = system: HS 578T breast
NCI/ADR-RES ovarian = system: NCI/ADR-RES ovarian
T-47D breast = system: T-47D breast
BT-549 breast = system: BT-549 breast
MDA-MB-435 melanoma = system: MDA-MB-435 melanoma
SW-620 colon = system: SW-620 colon
MCF7 breast = system: MCF7 breast
HCT-116 colon = system: HCT-116 colon
KM12 colon = system: KM12 colon
HCC-2998 colon = system: HCC-2998 colon

| SMILES | growth (RPMI-8226 leukemia) | growth (OVCAR-8 ovarian) | growth (OVCAR-5 ovarian) | growth (OVCAR-4 ovarian) | growth (SK-OV-3 ovarian) | growth (IGROV1 ovarian) | growth (OVCAR-3 ovarian) | growth (HS 578T breast) | growth (NCI/ADR-RES ovarian) | growth (T-47D breast) | growth (BT-549 breast) | growth (MDA-MB-435 melanoma) | growth (SW-620 colon) | growth (MCF7 breast) | growth (HCT-116 colon) | growth (KM12 colon) | growth (HCC-2998 colon) |
| --- | --- | --- | --- | --- | --- | --- | --- | --- | --- | --- | --- | --- | --- | --- | --- | --- | --- |
| N#Cc1c(-c2ccc(F)cc2)nc(N=Nc2c(O)[nH]c3ccc(Cl)cc23)nc1N1CCOCC1 | 80.1% | 19.1% | 84.5% | -37.7% (active) | 17.2% | 29.3% | 21.6% | 15.5% | 16.4% | 46.7% | 71.4% | 67% | 68.9% | 39.9% | 21.4% | 48.5% |  |
| O=C(CN1N=C(c2ccc(F)cc2)CCC1=O)Nc1nc2ccccc2s1 | 26.8% | -43% (active) | 16.9% | 35.4% | 73.5% | -49.5% (active) | -40.6% (active) | 67.6% | 6.92% (active) | 83.3% | -71.2% (active) | 99.9% | 57.8% | 87.4% | 70.7% | 45.1% |  |
| CCOc1ccc(C2N(c3cc(OC)c(OC)c(OC)c3)C(=O)C2(F)F)cc1 (stereo unspecified) | 14.6% | 43.2% | 66.5% | 49.6% | 71.9% | 37.8% | 7.25% (active) | 37.4% | 28.9% | 70% |  | 16.8% | 25.5% | 17.2% | 8.92% (active) | 28% | 81.7% |
| O=C(CCc1nnc2sc(OCc3ccccc3)nn12)c1nc2ccc([N+](=O)[O-])cc2[nH]1 | 106% | 94.7% | 103% | 102% | 77.3% | 93.8% | 96.4% | 88.2% | 99% | 97.7% | 102% | 106% | 107% |  |  | 95.7% | 101% |
| COc1ccc(C2N(c3cc(OC)c(OC)c(OC)c3)C(=O)C2(F)F)cc1F (stereo unspecified) | 20.8% | 44.1% | 78.7% | 58.3% | 75.5% | 44.2% | 17.6% | 21.9% | 32.9% | 65.7% |  | 12.9% | 21.2% | 15.1% | 5.76% (active) | 22.9% | 84.2% |
| CC(=O)O[C@@H]1C[C@]2(C)[C@H]3[C@H](O)C[C@@H]4C5=CC(C)(C)CC[C@]5(C)CC[C@@]4(C)[C@]3(C)CC[C@H]2C(C)(C)[C@H]1O | 124% | 104% | 106% | 106% | 107% | 106% | 101% | 99.1% | 104% | 82.3% | 102% | 99.8% | 98.7% |  |  | 105% | 107% |
| O=C(O)CCNC1CCCCC1 | 96.3% | 99.9% | 86% | 103% | 101% | 105% | 108% | 96.6% | 93.1% | 104% | 99.6% | 117% | 101% | 87.5% | 92.6% | 99.7% |  |
| COc1ccc(/C=C/C(=O)c2ccc(NC(=O)CSc3nnc(-c4ccc(OC)c(OC)c4)n3-c3ccccc3)cc2)cc1 | -25% (active) | 11.4% | 112% | 91.3% | 85.1% | -36.7% (active) | 59.8% | 86.6% | 57.4% | 36.2% | 55.2% | 45.3% | 10.2% | -8.34% (active) | -85.8% (active) | 61.3% |  |
| CC1CCCN(CCCCCOc2ccc3oc4ccc(Cl)cc4c(=O)c3c2)C1 (stereo unspecified) | 61.8% | 75% | 70.4% | 63.2% | 91.9% | 68.7% | 76.6% | 84.7% | 73% | 64.8% | 80.3% | 25.1% | 56.6% | 60.8% | 32.2% | 59.4% |  |
| COc1ccc(-c2cn(-c3ccc(Cl)cc3)c(=S)[nH]2)cc1OC | 12.9% | 53% | 64.1% | 86.8% | 79.3% | 49.4% | 88.4% | 100% | 37% | 68.1% | 78.6% | 86.1% | 114% | 72.2% | 32.2% | 70.2% |  |
| CCOC(=O)NCCc1nc2c([nH]1)c(=O)n(C)c(=O)n2C | 106% | 107% | 90.3% | 107% | 122% | 97.1% | 113% | 104% | 99.8% | 102% | 97.6% | 101% | 103% | 95.4% | 92.7% | 101% |  |
| Nc1c(C(=O)c2ccccc2)sc2nc(-c3cc4ccccc4o3)cc(-c3ccc(Cl)cc3)c12 | 82.7% | 95.8% | 107% | 98.3% | 106% | 55.8% | 85.1% | 136% | 108% | 90% | 97.9% | 108% | 118% | 92% | 101% | 93.4% |  |
| COc1ccc(C2CC(c3ccc(OC)cc3O)=NN2c2ccc(S(N)(=O)=O)cc2)cc1 (stereo unspecified) | -32.6% (active) | 43% | 83.7% | 42.3% | 69.2% | 13.2% | 47.7% | 78.1% | 54% | 24.5% | 58.2% | 36.8% | 50.6% | 13.7% | 20.5% | 23.7% |  |
| O=C(Nc1ccccc1)NS(=O)(=O)c1c[nH]c(=S)[nH]c1=O | 103% | 94.9% | 113% | 105% | 69.9% | 106% | 110% | 108% | 104% | 75.1% | 92.1% | 108% | 105% | 100% | 93.8% | 105% |  |
| O=C(Nc1cccc(-c2cccc(F)c2)c1)C1CCN(Cc2cccc3cccnc23)CC1 | 19% | 72% | 82.9% | 51.6% | 68.3% | 62.7% | 60.8% | 60.9% | 73% | 29% |  | 35% | 43.3% | 19.9% | 33.8% | 53.3% | -70.4% (active) |
| COC(=O)/C=C1\SC(=Nc2ccc(C(F)(F)F)cc2)N(CCc2c[nH]c3ccccc23)C1=O | -22.5% (active) | -9.92% (active) | -41.4% (active) | -33.2% (active) | 10.4% | -66.1% (active) | -91% (active) | -2.51% (active) | -12.9% (active) | -40.7% (active) | -21.8% (active) | -85.1% (active) | -76.1% (active) | -7.91% (active) | -63.4% (active) | -62.8% (active) |  |
| COc1ccc2nc(-c3ccc(OC)c(OC)c3)cc(-c3nnc(SCC(=O)Nc4ccc(/C(C)=N\O)cc4)n3-c3ccccc3)c2c1 | 47.7% | 72.4% | 102% | 95.5% | 101% | 28.1% | 87.8% | 72.2% | 77.2% | 45.8% | 56.4% | 84.9% | 89.6% |  |  | 75.9% | 101% |
| NS(=O)(=O)c1ccc(C2C3=C(CCCC3=O)OC3=C2C(=O)c2ccccc2C3=O)cc1 (stereo unspecified) | -35.8% (active) | -14.5% (active) | -53.1% (active) | -96.6% (active) | -23.9% (active) | -52.3% (active) | -66.1% (active) | -5.38% (active) | 56.9% | -50.7% (active) |  | -93% (active) | -45.4% (active) | -61.5% (active) | -73.6% (active) | -29.1% (active) | -61.4% (active) |
| O=c1[nH]nc(-c2ccc(Br)cc2)c2sc(NC(=S)Nc3ccc(Cl)cc3)nc12 | 101% | 95.4% | 97.3% | 91.5% | 96.9% | 81.1% | 104% | -1.82% (active) | 80% | 85.9% |  | 104% | 96.7% | 79.7% | 96.8% | 99.3% | 97.6% |

From PubChem BioAssay (NCI)
